The test addresses Ribosomal protein S6 kinase alpha-1 (Homo sapiens) (UniProt Q15418). The following applies: at 0.1 µM.
Chain of Ribosomal protein S6 kinase alpha-1 (Homo sapiens) (Q15418 whole entry): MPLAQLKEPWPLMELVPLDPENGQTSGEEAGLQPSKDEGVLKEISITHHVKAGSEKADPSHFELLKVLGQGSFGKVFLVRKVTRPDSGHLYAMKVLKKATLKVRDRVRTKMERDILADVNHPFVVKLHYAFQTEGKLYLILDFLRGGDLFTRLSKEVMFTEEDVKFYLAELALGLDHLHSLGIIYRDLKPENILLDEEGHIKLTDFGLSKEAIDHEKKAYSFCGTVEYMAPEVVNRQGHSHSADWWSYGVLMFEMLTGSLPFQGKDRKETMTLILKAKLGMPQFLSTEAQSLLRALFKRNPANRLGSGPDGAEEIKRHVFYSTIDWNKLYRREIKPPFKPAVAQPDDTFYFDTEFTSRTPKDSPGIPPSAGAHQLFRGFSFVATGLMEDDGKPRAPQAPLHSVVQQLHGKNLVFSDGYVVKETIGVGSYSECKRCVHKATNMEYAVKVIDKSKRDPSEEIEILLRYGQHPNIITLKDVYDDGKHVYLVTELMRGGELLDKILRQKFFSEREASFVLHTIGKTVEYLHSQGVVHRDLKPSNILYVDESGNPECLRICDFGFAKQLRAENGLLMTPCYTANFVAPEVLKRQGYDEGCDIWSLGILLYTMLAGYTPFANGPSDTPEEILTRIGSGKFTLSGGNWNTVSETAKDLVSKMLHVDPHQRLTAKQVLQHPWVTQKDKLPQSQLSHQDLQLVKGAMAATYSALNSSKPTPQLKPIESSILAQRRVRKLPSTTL
As for `CCCNc1cccc(-n2ncc3c(N/N=C/c4ccncc4)ncnc32)c1`, the inhibition stood at 1.36%. For `COC(=O)Nc1nc2ccc(Oc3ccc(NC(=O)Nc4cc(C(F)(F)F)ccc4F)cc3)cc2s1` the value was 1.59%; for `N#Cc1ccc2c(-c3ccnc(NC4CC4)n3)c(-c3ccc(F)cc3)nn2c1`, 0.57%.

On to `Fc1cccc(COc2ccc(Nc3ncncc3C#Cc3ccccc3)cc2Cl)c1`, for which the inhibition came out at 3.37%. As to `NS(=O)(=O)c1cccc(N/C=C2\C(=O)Nc3ccccc32)c1`, the inhibition was 3.72%. For `COc1ccccc1-c1cc(/C=C2\C(=O)Nc3ncc(Br)cc32)cc(Br)c1O` the value was 0.44%; for `COC(=O)Nc1nc2cc(Oc3ccc(NC(=O)Nc4ccccc4)cc3)ccc2[nH]1`, 1.66%; for `O=C(O[C@H]1CN[C@H](C#Cc2cc3ncnc(Nc4ccc5c(cnn5Cc5ccccc5)c4)c3s2)C1)N1CCOCC1`, -1.77%.

Consider `CCn1c(-c2nonc2N)nc2cncc(C(=O)NCCNC)c21`, for which the inhibition amounted to 62.3%. As for `Cc1cc(O)cc(C)c1/C=C/c1cncc(C(=O)OC(C)(C)C)c1`, the inhibition stood at 0.74%. In the case of `N#Cc1cccc(Nc2ncc(-c3ccccc3)o2)c1` it was 0.19%.

Take `CNC(=O)c1sc(-n2cnc3cc(OC)c(OC)cc32)cc1OCc1ccccc1C(F)(F)F`: the inhibition turned out to be 1.1%. For `COc1ccc2ncn(-c3cc(O[C@H](C)c4ccccc4C(F)(F)F)c(C(N)=O)s3)c2c1` the value was 0.85%.

With `COc1ccc(-c2nn3ncccc3c2-c2ccnc(Nc3ccc(F)c(F)c3)n2)cc1`, the inhibition stood at 4.22%. In the case of `Cc1cc(O)cc(C)c1/C=C/c1cncc(C(N)=O)c1` it was 0.33%; in that of `Fc1ccc(Nc2nccc(-c3c(-c4ccc(C(F)(F)F)cc4)nn4ncccc34)n2)cc1F`, 0.24%.

Usually inhibition stands for the change of the read-out against control, counted positive when it falls.

The record behind these values is ChEMBL document CHEMBL1961873, “Compounds: GSK PKIS; Assays: Nanosyn kinase panel” (2012).
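Note: values are mean percent inhibition of RSK1 measured in the GSK PKIS kinase inhibitor set screen.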
